PubChem BioAssay (NCI)
About 83,000 compounds went through this panel and 20% of them were active in at least one assay; those are over-represented in the sample as a whole.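 Note: values are percent growth. 100 is the growth of untreated cells, values between 100 and 0 indicate rising inhibition; between -100 and 0 indicates cell death.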 Calls of active or inactive are those of the source. Rule for the calls: active = growth percent below 10; inactive = the rest.

What was measured:
Assay in all cases: NCI-60 one-dose screen, 48 h (100 = growth as untreated, 0 = no growth, -100 = all killed)
Details in all cases: 10 µM unless noted
SR leukemia = tested on: SR leukemia
RPMI-8226 leukemia = tested on: RPMI-8226 leukemia
OVCAR-8 ovarian = tested on: OVCAR-8 ovarian
OVCAR-5 ovarian = tested on: OVCAR-5 ovarian
OVCAR-4 ovarian = tested on: OVCAR-4 ovarian
SK-OV-3 ovarian = tested on: SK-OV-3 ovarian
IGROV1 ovarian = tested on: IGROV1 ovarian
OVCAR-3 ovarian = tested on: OVCAR-3 ovarian
HS 578T breast = tested on: HS 578T breast
NCI/ADR-RES ovarian = tested on: NCI/ADR-RES ovarian
T-47D breast = tested on: T-47D breast
MDA-MB-435 melanoma = tested on: MDA-MB-435 melanoma
MCF7 breast = tested on: MCF7 breast
HCT-116 colon = tested on: HCT-116 colon
HCC-2998 colon = tested on: HCC-2998 colon
KM12 colon = tested on: KM12 colon
SW-620 colon = tested on: SW-620 colon
BT-549 breast = tested on: BT-549 breast

Measured: growth

CCOC(=O)c1cc(C(=O)c2ccc(OC)cc2)n2ccc(/C=C/c3cc[n+](CC(=O)c4ccc(OC)cc4)cc3)cc12
inactive: RPMI-8226 leukemia 10.4% | OVCAR-8 ovarian 21.1% | OVCAR-5 ovarian 87.1% | OVCAR-4 ovarian 16.1% | SK-OV-3 ovarian 109% | IGROV1 ovarian 63.1% | OVCAR-3 ovarian 60.9% | HS 578T breast 105% | NCI/ADR-RES ovarian 98.1% | T-47D breast 36.3% | MDA-MB-435 melanoma 77% | HCC-2998 colon 36.7% | KM12 colon 91.9%
active: SR leukemia -29.5% | MCF7 breast -62.6% | HCT-116 colon 3.01%

COc1ccc(/C=C/c2nc(Nc3cccc(NC(C)=O)c3)c3ccccc3n2)cc1
inactive: SR leukemia 64.7% | RPMI-8226 leukemia 89.3% | OVCAR-8 ovarian 84.5% | OVCAR-5 ovarian 86.8% | OVCAR-4 ovarian 104% | SK-OV-3 ovarian 99.5% | IGROV1 ovarian 99.7% | OVCAR-3 ovarian 97.7% | HS 578T breast 89.1% | NCI/ADR-RES ovarian 90% | T-47D breast 70% | MDA-MB-435 melanoma 85.2% | SW-620 colon 92.1% | MCF7 breast 49.9% | HCT-116 colon 81.3% | HCC-2998 colon 88.4% | KM12 colon 83.2%

CCN1CCN(CCNc2nccc(-c3c(-c4cccc(OC)c4)nc4occn34)n2)S1(=O)=O
inactive: SR leukemia 96.3% | RPMI-8226 leukemia 96.2% | OVCAR-8 ovarian 99.3% | OVCAR-5 ovarian 130% | OVCAR-4 ovarian 114% | SK-OV-3 ovarian 92% | IGROV1 ovarian 79.9% | OVCAR-3 ovarian 107% | HS 578T breast 114% | NCI/ADR-RES ovarian 109% | T-47D breast 76.3% | BT-549 breast 111% | MDA-MB-435 melanoma 52.2% | MCF7 breast 86.1% | HCT-116 colon 99.8% | HCC-2998 colon 130% | KM12 colon 100%

COc1cc2c(c(OC)c1OC)CCC(c1cccc(NC(=O)c3cccc(Br)c3)c1)O2 (configuration not stated)
inactive: SR leukemia 84.2% | RPMI-8226 leukemia 78.2% | OVCAR-8 ovarian 93.6% | OVCAR-5 ovarian 98.5% | OVCAR-4 ovarian 83.5% | SK-OV-3 ovarian 84% | IGROV1 ovarian 85% | OVCAR-3 ovarian 97.3% | HS 578T breast 84.1% | NCI/ADR-RES ovarian 91.8% | T-47D breast 72.5% | MDA-MB-435 melanoma 87.4% | SW-620 colon 93.2% | MCF7 breast 89% | HCT-116 colon 72.2% | HCC-2998 colon 99.7% | KM12 colon 95.2%

Cn1c(N2NC(=O)C(N=Nc3ccc(S(N)(=O)=O)cc3)C2=O)nc(-c2ccco2)c(C#N)c1=O (configuration not stated)
active: SR leukemia 1.63% | RPMI-8226 leukemia 3.99%
inactive: OVCAR-8 ovarian 90.2% | OVCAR-5 ovarian 115% | OVCAR-4 ovarian 59.2% | SK-OV-3 ovarian 102% | IGROV1 ovarian 30.7% | OVCAR-3 ovarian 72.7% | HS 578T breast 104% | NCI/ADR-RES ovarian 93% | T-47D breast 72.2% | MDA-MB-435 melanoma 119% | SW-620 colon 51.9% | MCF7 breast 68% | HCT-116 colon 76.4% | HCC-2998 colon 51.1% | KM12 colon 85.5%

COc1ccc(/C=C2\COc3ccc(-c4ccccc4)cc3C2=O)c(OC)c1
inactive: SR leukemia 69.1% | RPMI-8226 leukemia 77.4% | OVCAR-8 ovarian 96.4% | OVCAR-5 ovarian 101% | OVCAR-4 ovarian 64.7% | SK-OV-3 ovarian 107% | IGROV1 ovarian 120% | OVCAR-3 ovarian 98.3% | HS 578T breast 125% | NCI/ADR-RES ovarian 72.6% | T-47D breast 68.1% | MDA-MB-435 melanoma 119% | SW-620 colon 92.9% | MCF7 breast 76.9% | HCT-116 colon 75.7% | HCC-2998 colon 75.4% | KM12 colon 97.7%

O=C(c1nnc(Nc2ccccc2Br)o1)c1c[nH]c2ccccc12
inactive: SR leukemia 103% | RPMI-8226 leukemia 93.6% | OVCAR-8 ovarian 94.9% | OVCAR-5 ovarian 99.6% | OVCAR-4 ovarian 106% | SK-OV-3 ovarian 83% | IGROV1 ovarian 72.6% | OVCAR-3 ovarian 97.2% | HS 578T breast 104% | NCI/ADR-RES ovarian 102% | T-47D breast 79.6% | BT-549 breast 103% | MDA-MB-435 melanoma 101% | MCF7 breast 77.2% | HCT-116 colon 88.4% | HCC-2998 colon 88.6% | KM12 colon 81.7%

C=C1C(=O)O[C@H]2[C@H]1CC/C(CNC(=O)/C=C/c1cccc(OC)c1)=C\CC[C@@]1(C)O[C@@H]21
inactive: OVCAR-5 ovarian 39.8% | OVCAR-4 ovarian 19.4% | SK-OV-3 ovarian 86% | IGROV1 ovarian 20.6% | HS 578T breast 73.1% | NCI/ADR-RES ovarian 82.6% | MDA-MB-435 melanoma 16.7% | HCC-2998 colon 36.5% | KM12 colon 80%
active: SR leukemia 8.06% | RPMI-8226 leukemia 2.73% | OVCAR-8 ovarian 3.77% | OVCAR-3 ovarian -62.6% | T-47D breast -4.32% | SW-620 colon -61.9% | MCF7 breast -7.47% | HCT-116 colon -62.2%

N#Cc1c(NC(=O)NCc2ccccc2)sc2c1CCCCC2
active: OVCAR-3 ovarian -17.6% | HS 578T breast 9.89% | MDA-MB-435 melanoma -40.5% | HCT-116 colon 8.9%
inactive: SR leukemia 29.5% | RPMI-8226 leukemia 14.8% | OVCAR-8 ovarian 21.8% | OVCAR-5 ovarian 43.5% | OVCAR-4 ovarian 43% | SK-OV-3 ovarian 25% | IGROV1 ovarian 27.2% | NCI/ADR-RES ovarian 17.2% | T-47D breast 37.8% | SW-620 colon 21.5% | MCF7 breast 19.1% | HCC-2998 colon 24.5% | KM12 colon 12.6%
